# The sample as a whole holds a higher share of the strongest signals than the screen did.
# B1: DBA (Dolichos biflorus) (protein)
# chain: ANIQSFSFKNFNSPSFILQGDATVSSGKLQLTKVKENGFPLRFPSGRAFYSSPIQIYDKFTGAVASWATSFTVKISAPSKASFADGIAFALVPVGSEPRRNGGYLGVFDSDVYNNSAQTVAVEFDTLSNSGWDPSMKHIGIDVNSIKSIATVSWDLANGENAEILITYNAATSLLVVSLVHPSRRTSYILSERVDITNELPEYVGVGFSATTGLSEGYIETHDVLSWSFASRLPDDSTAEPLDLARYLVRNVL
# Assays:
# Experiment in all cases: glycan array binding signal (z-score within array); higher = stronger binding
# Settings in all cases: glycan notation: IUPAC condensed, linker removed
# [1] = molecular target: Fuc(a1-2)Gal(b1-3)GalNAc(a1-3)[Fuc(a1-2)]Gal(b1-4)Glc
# Procedure, shortened: (§1)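 From the Consortium for Functional Glycomics database, 3228 arrays were curated, keeping only those whose protein sequence was available. Binding is given as a within-array Z-score averaged across arrays sharing a protein sequence and across linkers. Negative Z-scores can be read as non-binding.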
# [2] = molecular target: Fuc(a1-2)Gal(b1-3)GlcNAc(b1-3)[Gal(b1-4)GlcNAc(b1-6)]Gal(b1-4)Glc
# Procedure, shortened: as §1
# [3] = molecular target: Fuc(a1-2)Gal(b1-3)GlcNAc(b1-3)[Neu5Ac(a2-6)Gal(b1-4)GlcNAc(b1-6)]Gal(b1-4)Glc
# Procedure, shortened: as §1
# [4] = molecular target: Fuc(a1-2)Gal(b1-3)[Fuc(a1-4)]GlcNAc
# Procedure, shortened: as §1
# Fuc(a1-2)Gal(b1-4)Glc6S = molecular target: Fuc(a1-2)Gal(b1-4)Glc6S
# Procedure, shortened: as §1
# [5] = molecular target: Fuc(a1-2)Gal(b1-4)[Fuc(a1-3)]GlcNAc(b1-3)GalNAc
# Procedure, shortened: as §1
# [6] = molecular target: Fuc(a1-2)Gal3S(b1-4)GlcNAc
# Procedure, shortened: as §1
# Fuc(a1-2)Gal6S(b1-4)Glc = molecular target: Fuc(a1-2)Gal6S(b1-4)Glc
# Procedure, shortened: as §1
# [7] = molecular target: Fuc(a1-2)[GalNAc(a1-3)]Gal
# Procedure, shortened: as §1
# [8] = molecular target: Fuc(a1-2)[GalNAc(a1-3)]Gal(b1-3)GlcNAc(b1-6)GalNAc
# Procedure, shortened: as §1
# [9] = molecular target: Fuc(a1-2)[GalNAc(a1-3)]Gal(b1-4)Glc
# Procedure, shortened: as §1
# [10] = molecular target: Fuc(a1-2)[GalNAc(a1-3)]Gal(b1-4)GlcNAc
# Procedure, shortened: as §1
# [11] = molecular target: Fuc(a1-2)[GalNAc(a1-3)]Gal(b1-4)[Fuc(a1-3)]GlcNAc(b1-3)GalNAc
# Procedure, shortened: as §1
# [12] = molecular target: Fuc(a1-3)[Gal(b1-4)]GlcNAc(b1-2)Man
# Procedure, shortened: as §1
# [13] = molecular target: Fuc(a1-3)[Gal(b1-4)]GlcNAc(b1-4)Gal(b1-4)[Fuc(a1-3)]GlcNAc
# Procedure, shortened: as §1
# [14] = molecular target: Fuc(a1-3)[Gal3S(b1-4)]GlcNAc6S
# Procedure, shortened: as §1
# Fuc(a1-4)GlcNAc = molecular target: Fuc(a1-4)GlcNAc
# Procedure, shortened: as §1
# Gal(a1-3)Gal(b1-3)GlcNAc = molecular target: Gal(a1-3)Gal(b1-3)GlcNAc
# Procedure, shortened: as §1
# Gal(a1-3)Gal(b1-4)Glc = molecular target: Gal(a1-3)Gal(b1-4)Glc
# Procedure, shortened: as §1
# [15] = molecular target: Gal(a1-4)Gal(b1-3)GlcNAc(b1-2)Man(a1-3)[Gal(a1-4)Gal(b1-3)GlcNAc(b1-2)Man(a1-6)]Man(b1-4)GlcNAc(b1-4)GlcNAc
# Procedure, shortened: as §1
# Gal(a1-4)GlcNAc = molecular target: Gal(a1-4)GlcNAc
# Procedure, shortened: as §1
# Gal(b1-2)Gal = molecular target: Gal(b1-2)Gal
# Procedure, shortened: as §1
# [16] = molecular target: Gal(b1-3)GlcNAc(b1-3)Gal(b1-4)GlcNAc(b1-3)Gal(b1-4)GlcNAc(b1-2)[Gal(b1-3)GlcNAc(b1-3)Gal(b1-4)GlcNAc(b1-3)Gal(b1-4)GlcNAc(b1-6)]Man(a1-6)[Gal(b1-3)GlcNAc(b1-3)Gal(b1-4)GlcNAc(b1-3)Gal(b1-4)GlcNAc(b1-2)Man(a1-3)]Man(b1-4)GlcNAc(b1-4)[Fuc(a1-6)]GlcNAc
# Procedure, shortened: as §1
# [17] = molecular target: Gal(b1-3)GlcNAc(b1-3)Gal(b1-4)[Fuc(a1-3)]GlcNAc(b1-6)[Gal(b1-3)GlcNAc(b1-3)]Gal(b1-4)Glc
# Procedure, shortened: as §1
# [18] = molecular target: Gal(b1-3)GlcNAc(b1-3)GalNAc
# Procedure, shortened: as §1
# [19] = molecular target: Gal(b1-4)GlcNAc(b1-3)Gal(b1-3)GlcNAc
# Procedure, shortened: as §1
# [20] = molecular target: Gal(b1-4)GlcNAc(b1-3)GalNAc
# Procedure, shortened: as §1
# [21] = molecular target: Gal(b1-4)GlcNAc(b1-6)[Gal(b1-3)]GalNAc
# Procedure, shortened: as §1
# GalNAc(a1-3)GalNAc = molecular target: GalNAc(a1-3)GalNAc
# Procedure, shortened: as §1
# [22] = molecular target: GalNAc(a1-3)GalNAc(a1-3)Gal(a1-4)Gal(b1-4)GlcNAc
# Procedure, shortened: as §1
# [23] = molecular target: GalNAc(a1-3)GalNAc(b1-3)Gal(a1-4)Gal(b1-4)Glc
# Procedure, shortened: as §1
# GalNAc(b1-4)GlcNAc6S = molecular target: GalNAc(b1-4)GlcNAc6S
# Procedure, shortened: as §1
# [24] = molecular target: GlcNAc(a1-4)Gal(b1-4)GalNAc
# Procedure, shortened: as §1
# [25] = molecular target: GlcNAc(a1-4)Gal(b1-4)GlcNAc(b1-3)Gal(b1-4)[Fuc(a1-3)]GlcNAc(b1-3)Gal(b1-4)[Fuc(a1-3)]GlcNAc
# Procedure, shortened: as §1
# [26] = molecular target: GlcNAc(b1-2)[GlcNAc(b1-4)]Man(a1-3)[GlcNAc(b1-4)][GlcNAc(b1-2)Man(a1-6)]Man(b1-4)GlcNAc(b1-4)GlcNAc
# Procedure, shortened: as §1
# [27] = molecular target: GlcNAc(b1-3)Gal(b1-4)GlcNAc(b1-3)Gal(b1-4)GlcNAc(b1-3)Gal(b1-4)GlcNAc(b1-3)Gal(b1-4)GlcNAc(b1-2)[GlcNAc(b1-3)Gal(b1-4)GlcNAc(b1-3)Gal(b1-4)GlcNAc(b1-3)Gal(b1-4)GlcNAc(b1-3)Gal(b1-4)GlcNAc(b1-6)]Man(a1-6)[GlcNAc(b1-3)Gal(b1-4)GlcNAc(b1-3)Gal(b1-4)GlcNAc(b1-3)Gal(b1-4)GlcNAc(b1-3)Gal(b1-4)GlcNAc(b1-2)Man(a1-3)]Man(b1-4)GlcNAc(b1-4)[Fuc(a1-6)]GlcNAc
# Procedure, shortened: as §1
# [28] = molecular target: GlcNAc(b1-3)Gal(b1-4)GlcNAc(b1-3)GalNAc
# Procedure, shortened: as §1
# GlcNAc(b1-3)GalNAc = molecular target: GlcNAc(b1-3)GalNAc
# Procedure, shortened: as §1
# [29] = molecular target: GlcNAc(b1-4)Gal(b1-4)GlcNAc
# Procedure, shortened: as §1
# Kdn(a2-3)Gal(b1-3)GlcNAc = molecular target: Kdn(a2-3)Gal(b1-3)GlcNAc
# Procedure, shortened: as §1
# [30] = molecular target: Man(a1-2)Man(a1-2)Man(a1-6)[Man(a1-3)]Man
# Procedure, shortened: as §1
# MurNAc(b1-4)GlcNAc = molecular target: MurNAc(b1-4)GlcNAc
# Procedure, shortened: as §1
# Neu5Ac(a2-3)GalNAc = molecular target: Neu5Ac(a2-3)GalNAc
# Procedure, shortened: as §1
# [31] = molecular target: Neu5Ac(a2-3)[GalNAc(b1-4)]Gal(b1-4)Glc
# Procedure, shortened: as §1
# [32] = molecular target: Neu5Ac(a2-3)[GalNAc(b1-4)]Gal(b1-4)GlcNAc
# Procedure, shortened: as §1
# [33] = molecular target: Neu5Ac(a2-6)Gal(b1-4)GlcNAc
# Procedure, shortened: as §1
# [34] = molecular target: Neu5Ac(a2-6)Gal(b1-4)GlcNAc(b1-2)Man
# Procedure, shortened: as §1
# [35] = molecular target: Neu5Ac(a2-6)Gal(b1-4)GlcNAc(b1-2)Man(a1-3)Man(b1-4)GlcNAc(b1-4)GlcNAc
# Procedure, shortened: as §1
# [36] = molecular target: Neu5Ac(a2-6)Gal(b1-4)GlcNAc(b1-2)Man(a1-6)[Gal(b1-4)GlcNAc(b1-2)Man(a1-3)]Man(b1-4)GlcNAc(b1-4)GlcNAc
# Procedure, shortened: as §1
# [37] = molecular target: Neu5Ac(a2-6)Gal(b1-4)GlcNAc6S
# Procedure, shortened: as §1
# [38] = molecular target: Neu5Ac(a2-8)Neu5Ac(a2-3)[Gal(b1-3)GalNAc(b1-4)]Gal(b1-4)Glc
# Procedure, shortened: as §1
# [39] = molecular target: Neu5Ac(a2-8)Neu5Ac(a2-8)Neu5Ac(a2-8)Neu5Ac(a2-3)[GalNAc(b1-4)]Gal(b1-4)Glc
# Procedure, shortened: as §1
binder,measurement,setting,value
B1,glycan array binding signal (z-score),[1],-0.133
same,glycan array binding signal (z-score),[2],-0.099
same,glycan array binding signal (z-score),[3],-0.152
same,glycan array binding signal (z-score),[4],-0.142
same,glycan array binding signal (z-score),Fuc(a1-2)Gal(b1-4)Glc6S,-0.09
same,glycan array binding signal (z-score),[5],0.449
same,glycan array binding signal (z-score),[6],-0.041
same,glycan array binding signal (z-score),Fuc(a1-2)Gal6S(b1-4)Glc,0.346
same,glycan array binding signal (z-score),[7],0.024
same,glycan array binding signal (z-score),[8],-0.113
same,glycan array binding signal (z-score),[9],0.577
same,glycan array binding signal (z-score),[10],0.575
same,glycan array binding signal (z-score),[11],0.333
same,glycan array binding signal (z-score),[12],-0.116
same,glycan array binding signal (z-score),[13],-0.19
same,glycan array binding signal (z-score),[14],-0.015
same,glycan array binding signal (z-score),Fuc(a1-4)GlcNAc,-0.115
same,glycan array binding signal (z-score),Gal(a1-3)Gal(b1-3)GlcNAc,-0.124
same,glycan array binding signal (z-score),Gal(a1-3)Gal(b1-4)Glc,-0.119
same,glycan array binding signal (z-score),[15],-0.059
same,glycan array binding signal (z-score),Gal(a1-4)GlcNAc,-0.126
same,glycan array binding signal (z-score),Gal(b1-2)Gal,-0.113
same,glycan array binding signal (z-score),[16],0.071
same,glycan array binding signal (z-score),[17],-0.1
same,glycan array binding signal (z-score),[18],-0.126
same,glycan array binding signal (z-score),[19],-0.125
same,glycan array binding signal (z-score),[20],-0.144
same,glycan array binding signal (z-score),[21],-0.121
same,glycan array binding signal (z-score),GalNAc(a1-3)GalNAc,12.1
same,glycan array binding signal (z-score),[22],12.5
same,glycan array binding signal (z-score),[23],13.4
same,glycan array binding signal (z-score),GalNAc(b1-4)GlcNAc6S,1.8
same,glycan array binding signal (z-score),[24],-0.085
same,glycan array binding signal (z-score),[25],-0.007
same,glycan array binding signal (z-score),[26],-0.133
same,glycan array binding signal (z-score),[27],-0.1
same,glycan array binding signal (z-score),[28],-0.139
same,glycan array binding signal (z-score),GlcNAc(b1-3)GalNAc,-0.101
same,glycan array binding signal (z-score),[29],-0.16
same,glycan array binding signal (z-score),Kdn(a2-3)Gal(b1-3)GlcNAc,-0.169
same,glycan array binding signal (z-score),[30],-0.081
same,glycan array binding signal (z-score),MurNAc(b1-4)GlcNAc,-0.119
same,glycan array binding signal (z-score),Neu5Ac(a2-3)GalNAc,-0.165
same,glycan array binding signal (z-score),[31],4.19
same,glycan array binding signal (z-score),[32],3.09
same,glycan array binding signal (z-score),[33],-0.103
same,glycan array binding signal (z-score),[34],-0.127
same,glycan array binding signal (z-score),[35],-0.098
same,glycan array binding signal (z-score),[36],-0.144
same,glycan array binding signal (z-score),[37],-0.118
same,glycan array binding signal (z-score),[38],-0.124
same,glycan array binding signal (z-score),[39],-0.104

# From the supplement of paper PMC8728848
